GPR151 ag = human GPR151 activation; PathHunter beta-arrestin GPR151 cells, luminescence; activation, % at 11.2 µM; actives 1% (n = 650,000); AID 1508602; in the data active means activation above about 4.9%
FBW7 activator = human FBW7 E3 ligase activation, primary screen; actives 0.13% (n = 650,000); AID 1259310; AlphaScreen FBW7–phospho-cyclin E peptide binding, activator screen; normalized activity (activation), % at 26.1 µM; in the data active means normalized activity above about 1.9%;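 further: purified mutant Fbw7 with reduced substrate affinity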
MITF primary = blocks human microphthalmia-associated transcription factor | O75030 | AlphaScreen MITF homodimerization, bead proximity signal | inhibition, % at 2.6 µM | actives 0.91% (n = 650,000); in the data active means inhibition above about 50%
Target sequence (O75030 whole entry, looked up): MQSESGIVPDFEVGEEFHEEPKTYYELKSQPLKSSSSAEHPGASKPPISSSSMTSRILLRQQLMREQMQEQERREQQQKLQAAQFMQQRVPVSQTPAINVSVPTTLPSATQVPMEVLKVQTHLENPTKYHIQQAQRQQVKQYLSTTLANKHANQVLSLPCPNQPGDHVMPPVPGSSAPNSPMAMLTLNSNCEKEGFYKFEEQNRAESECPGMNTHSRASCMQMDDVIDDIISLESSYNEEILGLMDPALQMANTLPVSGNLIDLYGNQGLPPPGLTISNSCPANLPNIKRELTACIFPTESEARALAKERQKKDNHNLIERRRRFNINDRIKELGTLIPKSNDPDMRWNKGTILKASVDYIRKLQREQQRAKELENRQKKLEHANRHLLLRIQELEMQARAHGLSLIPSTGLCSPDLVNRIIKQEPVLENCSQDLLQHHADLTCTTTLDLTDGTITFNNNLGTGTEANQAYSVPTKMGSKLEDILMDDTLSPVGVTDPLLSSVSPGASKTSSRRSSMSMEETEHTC
TEAD-YAP inh = TEAD-YAP interaction inhibition. HEK-TIYL cells, TEAD-Gal4/YAP UAS-luciferase luminescence. inhibition, % at 9.12 µM. actives 1.4% (n = 640,000); in the data active means inhibition above about 32%
Numbers stand for hits; - = inactive; . = no result given. Sampled rows, rich in hits. Any-hit rate of the full collection: about 3.5%.

SMILES | GPR151 ag | FBW7 activator | MITF primary | TEAD-YAP inh
CC(=O)Nc1ccc(S(=O)(=O)N2c3ccc(F)cc3CCC2C)cc1 (configuration not stated) | - | - | - | 46
O=C(/C=C/c1ccccc1)N1CCCc2ccccc21 | - | - | - | -
CCN(CC)c1ccc(/C=N/NC(=O)CCC(=O)Nc2ccccc2)cc1 | - | - | - | -
Cc1sc2nc(SCC(=O)Nc3ccccc3N3CCOCC3)nc(N)c2c1C | - | - | - | 43.1
Cc1cccc(-n2ncc3c(Nc4c(C)cc(C)cc4C)ncnc32)c1 | - | - | - | 57
COc1ccc(N2C(=O)C3C(c4cccc(Br)c4)OC4(C(=O)c5ccccc5C4=O)C3C2=O)cc1 (configuration not stated) | - | - | 81 | -
Cc1nn(-c2ccccc2)c(Cl)c1C(=O)NCc1ccccc1 | - | - | - | -
CCCS(=O)(=O)N1CCN(Cc2ccccc2[N+](=O)[O-])CC1 | - | - | - | -
CSc1ccc(CN2CCCC(C(=O)Nc3cccc(-n4cnnn4)c3)C2)cc1 (configuration not stated) | - | - | - | 37
Cc1sc2ncnc(N/N=C/c3ccccn3)c2c1C | - | - | - | 92
CCC(C)(C)NC(=O)C1CCN(S(=O)(=O)c2ccc(C)cc2)CC1 | - | - | - | 73.5
O=C(Nc1cc2ccccc2oc1=O)c1ccccc1 | - | - | - | 54
N#Cc1ccccc1OCC(=O)NC(=O)NC1CCCC1 | - | - | - | 62
O=C(CN1C(=O)C2C3CCC(C3)C2C1=O)Nc1ccc(-c2ccccc2)cc1 (configuration not stated) | - | - | - | -
CC(C)CC(c1nnnn1C1CCCC1)N1CCN(C(=O)c2ccco2)CC1 (configuration not stated) | - | - | - | 55
N#CC1=C(N)Oc2c(sc3ccccc23)C1c1cccc([N+](=O)[O-])c1 (configuration not stated) | - | - | - | 53
Cc1ccc(N2C(=O)c3cccc4c(Cl)ccc(c34)C2=O)cc1 | - | - | - | -
c1ccc2c(Nc3nc(Nc4ccc5c(c4)OCO5)c4ncn(-c5ccsc5)c4n3)nccc2c1 | - | - | - | 49
CC1=NN(c2cccc(C(=O)O)c2)C(=O)/C1=C/c1ccc(C)o1 | - | - | - | -
Oc1cccc(-c2cnc3c(Nc4ccc5[nH]ccc5c4)nccn23)c1 | - | - | - | 97
COC(=O)CCS(=O)(=O)c1ccc(Cl)cc1 | - | - | - | -
COc1ccccc1-n1c(C)cc(/C=C2/C(=N)N3C=C(C)SC3=NC2=O)c1C | - | - | - | -
CCC(=O)Nc1ccc(S(=O)(=O)N2c3ccccc3CC2C)cc1 (configuration not stated) | - | - | - | -
C[C@H]1Cc2c(-c3ccccc3)nc3c(c2CO1)CN(C(=O)Cc1cccs1)CC3 | - | - | - | .
CCN(CC)c1nc(NCCc2ccc(O)cc2)nc(N2CCN(c3ccccn3)CC2)n1 | - | - | - | -
SMILES | GPR151 ag | FBW7 activator | MITF primary | TEAD-YAP inh
CCOC(=O)c1cn(-c2ccccc2[N+](=O)[O-])c2cc(Cl)c([N+](=O)[O-])cc2c1=O | - | - | - | -
Cc1ccc(/C=C2\SC(=S)N(CCCC(=O)O)C2=O)o1 | - | - | - | 53
COc1ccccc1OCCNC(=O)c1cccc2ccccc12 | - | - | - | -
Cc1ccc(CNc2nc(CN(C)C(C)c3ccc4c(c3)OCCO4)nc3ccccc23)o1 (configuration not stated) | - | - | - | -
COc1cc(C(=O)NC2CCCC2)cc(OC)c1OC | - | - | - | -
CC(=O)c1ccc2c(c1)C1C=CCC1C(C(=O)O)N2 (configuration not stated) | - | - | 79 | -
Cc1ccc(Nc2nc(NC3CCCC3)nc3c2cnn3C)cc1 | - | - | - | -
O=C1CCCN1CCCNc1nc(Nc2ccc(-n3ccnc3)cc2)nc2c1ncn2-c1ccsc1 | - | - | - | 61
C[n+]1ccccc1NCCCN1CCOCC1 | - | 3.8 | - | -
O=C(Nc1ncc([N+](=O)[O-])s1)c1ccc(Cl)cc1Cl | - | - | - | 64.3
COc1ccc(-c2cccc(C(=O)NCc3ccc4c(c3)OCO4)c2)cc1 | - | - | - | -
COc1ccccc1N1CCN(c2c(-c3ccc(C)cc3)c(=O)c2=O)CC1 | - | - | - | 71
COc1ccc(/C=C2/SC(=O)N(CCCC(=O)Nc3cccc(O)c3)C2=O)cc1 | - | - | - | 66
CC(Cc1cccs1)NC(=O)c1cccc(OC2CCN(S(C)(=O)=O)CC2)c1 (configuration not stated) | - | - | - | -
N#CC1=C2SCC(O)(c3ccco3)N2C(=O)CC1c1ccc(F)cc1 (configuration not stated) | - | - | - | 43
Cc1ccc(S(=O)(=O)NCCc2ccc(F)cc2)cc1 | - | - | - | -
CCN(C(=O)CSc1ncccc1C(=O)O)c1cccc(C)c1 | - | - | - | -
CCOC(=O)c1nn(-c2ccccc2)c2oc(=O)c(NC(=O)c3ccc(F)cc3)cc12 | - | - | - | -
COc1ccc(-c2nnc3n2N=C(c2ccc(O)c(O)c2)CS3)cc1 | - | - | - | 50
CCN1CCN(C/C=C/c2ccc(N(C)C)cc2)CC1 | - | - | - | -
COc1ccc(CCN2C(=O)c3ccc(Oc4ccc([N+](=O)[O-])cc4)cc3C2=O)cc1OC | - | - | - | -
O=C1NC(=O)N(Cc2ccco2)C(=O)/C1=C\c1ccc(-c2ccc([N+](=O)[O-])cc2)o1 | - | - | 74.6 | -
O=C1C(Cl)=C(Nc2ccc(F)cc2)C(=O)N1c1ccc(I)cc1 | - | - | - | -
CCOC(=O)CSc1nc(C2CC2)nc2sc(C)c(C)c12 | - | - | - | -
C/C=C/C(=O)N1c2ccc(OC)cc2C(C)=CC1(C)C | - | - | - | -
SMILES | GPR151 ag | FBW7 activator | MITF primary | TEAD-YAP inh
CCn1c2ccccc2c2cc(NC(=O)C(=O)NCCCOC)ccc21 | - | - | - | 40
C=CCN=C1NN=C(c2cc(C)n(CCOC)c2C)CS1 | - | - | - | 95
CCc1ccc(CNC(=O)CCn2nc(-c3ccccc3)ccc2=O)cc1 | - | - | - | -
Oc1ccc(Br)cc1CN1CCN(Cc2c[nH]c3ccccc23)CC1 | - | - | 58 | -
Cc1ccc(NC(=O)CN2C(=O)N/C(=C/c3cccn3-c3ccc(C(=O)O)cc3)C2=O)cc1 | - | - | 78.5 | -
CCCCOc1ccc(C(=O)Oc2coc(CSc3nccn3C)cc2=O)cc1 | - | - | - | -
COc1cc(Nc2cc(Nc3nccc4ccccc34)nc(N)n2)cc(OC)c1OC | - | - | - | 77
O=C(N/N=C/c1ccc(O)cc1O)c1cccc(NC(=O)c2ccccc2F)c1 | - | - | - | 40
CCCCOc1ccc(C(=O)Nc2nnc(CC)s2)cc1 | - | - | - | -
CCOC(=O)c1[nH]c2ccccc2c1NC(=O)c1c(-c2ccccc2Cl)noc1C | - | - | - | -
O=C(/C=C/Nc1ccccc1NS(=O)(=O)c1ccc([N+](=O)[O-])cc1)c1cccs1 | - | - | - | -
CCOc1ccc(/C=C/C(=O)Nc2ccccc2)cc1 | - | - | - | 51
O=C(NCc1cccc(C(F)(F)F)c1)c1cccc(Nc2ccc(N3CCOCC3)cc2)n1 | - | - | - | 62
Oc1c(Cl)cc(CN2CCN(c3cccc(C(F)(F)F)c3)CC2)c2cccnc12 | - | - | - | 70
CC(=O)Nc1cccc(NC(=O)C(c2ccccc2)N2Cc3ccccc3C2=O)c1 (configuration not stated) | - | - | - | -
CCC(C)NC(=O)C(=O)Nc1ccc(C)c(C)c1 (configuration not stated) | - | - | - | -
CCOc1ccc(/C=C(/C#N)c2ccc3c(c2)OCO3)cc1 | - | - | - | -
CC1(C)CC(=O)c2sc(NC(=O)Cc3ccc(Br)cc3)nc2C1 | - | - | - | -
Cc1cc(C)c2c(N)c(-c3nc4ccccc4[nH]3)sc2n1 | - | - | - | -
CC(=O)N1c2ccc(S(=O)(=O)N(C)CC(=O)Nc3cc(Cl)ccc3C)cc2CC1C (configuration not stated) | - | - | - | -
O=C1c2ccc3c4c(ccc(c24)C(=O)N1CCCCO)C(=O)N(CCCCO)C3=O | - | - | - | 79
